Measured values as given in PubChem BioAssay (NCI).
Compounds without any hit were thinned out: in the full panel of roughly 79,000, 15% have a hit. Rule as the data show it: active = growth inhibition above about 70%; inactive = the rest.

Legend:
[1] = NCI Yeast Anticancer Drug Screen. Data for the rad50 strain (AID 155);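 also: 0% = growth of vehicle-only cultures of the same strain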; conditions: S. cerevisiae rad50 strain growth inhibition; at 50.0 µM; active compounds read high
Procedure, shortened: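 Readout: growth inhibition relative to vehicle-treated cultures. Compound exposure was carried out in a genetically defined yeast strain deficient in DNA damage repair.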

[2] = NCI Yeast Anticancer Drug Screen. Data for the mec2-1 strain (AID 157); conditions: S. cerevisiae mec2-1 strain, at 50.0 µM, active compounds read high
Procedure, shortened: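 Mutant yeast (mec2-1) grown with compound; growth inhibition relative to vehicle control reported.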

[3] = NCI Yeast Anticancer Drug Screen. Data for the sgs1 mgt1 strain (AID 161);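 also: 0% = growth of cultures given vehicle only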; conditions: S. cerevisiae sgs1 mgt1 strain, at 50.0 µM, active compounds read high
Procedure, shortened: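 Percent growth inhibition was derived by comparing compound-exposed mutant yeast with vehicle-exposed cultures. The strain carries alterations in DNA damage repair.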

[4] = NCI Yeast Anticancer Drug Screen. Data for the cln2 rad14 strain (AID 165);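 also: 0% = growth equal to vehicle treated cultures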; conditions: S. cerevisiae cln2 rad14 strain, at 50.0 µM, active compounds read high
Procedure, shortened: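 Readout is yeast growth inhibition versus vehicle-treated controls, using a strain with cln2 and rad14 alterations exposed to compound.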

[5] = NCI Yeast Anticancer Drug Screen. Data for the bub3 strain (AID 167); conditions: S. cerevisiae bub3 mutant strain, at 50.0 µM, active compounds read high
Procedure, shortened: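 Readout: yeast growth inhibition, expressed relative to vehicle-only wells. The test organism is a mutant strain from a panel with lesions in DNA repair or checkpoint genes.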

[6] = NCI Yeast Anticancer Drug Screen. Data for the mlh1 rad18 strain (AID 175); conditions: S. cerevisiae mlh1 rad18 strain growth inhibition; at 50.0 µM; active compounds read high
Procedure, shortened: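 Genetically defined yeast (DNA repair-deficient) exposed to compounds; growth inhibition determined relative to vehicle.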

Measured: growth inhibition

COc1cc(NC(C)CCCNC(C)C)c2nccc(C)c2c1 (stereo not drawn)
inactive: [1] 17.4% | [2] 16.3% | [3] 20.9% | [4] 3.25% | [5] 11.6% | [6] 27.9%

CC1(C)CCC2(C)CC=C3C(C)(CCC4C3(C)CCC3C(C)(C)C(O)CCC43C)C2C1 (stereo not drawn)
inactive: [1] 0.9% | [2] -4.2% | [3] -23.2% | [4] -10.3% | [5] -18% | [6] -10.4%

CCCCCCCCCCCCCCCCS(=O)(=O)N/N=C(/C)N(C)c1ccc(OC)cc1
inactive: [1] -15.4% | [2] -32.4% | [3] -6.1% | [4] -10.4% | [5] -15.4% | [6] -7.15%

Nc1ccc(-c2ccc(Nc3cc(S(=O)(=O)O)c(N)c4c3C(=O)c3ccccc3C4=O)cc2)c(S(=O)(=O)O)c1
inactive: [1] -23.9% | [2] 14.8% | [3] -32.5% | [4] 8.45% | [5] -38.1% | [6] -9.05%

CC(=O)Oc1ccc(CCNC(c2ccccc2)c2ccccc2)cc1OC(C)=O
inactive: [1] 44% | [2] 13.2% | [3] 42.5% | [4] -7.6% | [5] -17.4% | [6] 38.3%

CCc1cc(CN2CCN(CCO)CC2)c(O)c(CN2CCN(CCO)CC2)c1
inactive: [1] 1.5% | [2] 6% | [3] -13.2% | [4] 3% | [5] -0.9% | [6] 9.35%

C=CCOC(=O)c1cccc(C)c1
inactive: [1] 9.7% | [2] 0.3% | [3] -1% | [4] -41.4% | [5] 9.9% | [6] 7.7%

NC(N)=N/N=C/c1c(Cl)nc2sccn12
inactive: [1] -11.4% | [2] -64.8% | [3] -17.5% | [4] -30.3% | [5] -8.8% | [6] -5.6%

OCCSC(SCCO)=C(SCCO)SCCO
inactive: [1] 9.85% | [2] -15.7% | [3] -1.55% | [4] -13.2% | [5] 1.35% | [6] 2.75%

CC(C)(O)C(Cc1ccccc1)c1ccccc1 (stereo not drawn)
inactive: [1] 0.55% | [2] 7.9% | [3] -16.1% | [4] -2.1% | [5] -23.6% | [6] 0.8%

COc1ccc2ccccc2c1C1OC(=O)c2ccccc21 (stereo not drawn)
inactive: [1] 37.8% | [2] 24.6% | [3] 51.7% | [4] 33.4% | [5] 25.2% | [6] 52.5%

C[N+]1(C)CCCC1
inactive: [1] 24.5% | [2] 5.5% | [3] 24.2% | [4] 7.6% | [5] 35.5% | [6] 16.1%

O=c1[nH]ncn2nc3ccccc3c12
inactive: [1] 3% | [2] 10.2% | [3] -2.5% | [4] -53.1% | [5] -1.3% | [6] 8.15%

Cc1cc2ccc(OC(=O)c3ccc(N=C(N)N)cc3)cc2oc1=O
inactive: [1] -8.95% | [2] 4.3% | [3] -29.6% | [4] -47.8% | [5] -24.6% | [6] 13.7%

CC1CC(N2CSC(=S)N(C3CC(C)CC(C)(C)C3)C2)CC(C)(C)C1 (stereo not drawn)
inactive: [1] -17.2% | [2] -16.2% | [3] -4.55% | [4] 9.5% | [5] 3.9% | [6] -0.4%

N#CCCOCC(COCCC#N)(COCCC#N)COCCC#N
inactive: [1] -11.9% | [2] -24.4% | [3] -7.55% | [4] 10% | [5] -12.9% | [6] -2.25%

COC(=O)c1nc(N)nc(C(=O)OC)c1C(=O)c1c(C)[nH]c2ccccc12
inactive: [1] -9.85% | [2] -20% | [3] -36.9% | [4] -30.1% | [5] -28.4% | [6] -25.6%

NNc1nnc(NN)c2ccccc12
inactive: [1] 1.75% | [2] -2.05% | [3] 0.8% | [4] 3.65% | [5] 4.45% | [6] 4.7%

CC(=O)Oc1ccc(-c2c3ccccc3cc3c2ccc2ccccc23)cc1
inactive: [1] 1.75% | [2] -10.4% | [3] -9.85% | [4] -5.05% | [5] -2.7% | [6] -28.3%

NCCSCc1ccccc1Cl
inactive: [1] -10.3% | [2] -27.2% | [3] -50.9% | [4] -33.5% | [5] -23.6% | [6] -0.4%

COc1nc2c(nc(N)n2C2OC(CO)C(O)C(O)C2O)c(=O)[nH]1 (stereo not drawn)
inactive: [1] -26.4% | [2] -8% | [3] -1.5% | [4] 3.45% | [5] 0.95% | [6] 20.9%

Cc1nc(NS(=O)(=O)c2ccc(N)cc2)nc(C)c1Br
inactive: [1] -9.75% | [2] -9.55% | [3] 4.1% | [4] -52% | [5] -14.7% | [6] -15.1%

CC(=O)CC(=O)NCc1ccccc1
inactive: [1] 10.7% | [2] -15.9% | [3] 25% | [4] 17.2% | [5] 1.55% | [6] 5.15%

N#C/C(=C\c1ccccn1)c1nc(-c2ccc(Cl)cc2)cs1
inactive: [1] -9.6% | [2] -27.9% | [3] -12.7% | [4] -0.1% | [5] 0.5% | [6] -14.6%

COC(=O)C(N)Cc1ccc(OC)cc1 (stereo not drawn)
inactive: [1] -4.95% | [2] -9.25% | [3] 8.1% | [4] -1.95% | [5] 7.6% | [6] 3.75%

CC(=O)Nc1ccc(S(=O)(=O)N2c3ccccc3Sc3ccccc32)cc1
inactive: [1] 8.95% | [2] -5.9% | [3] 4.95% | [4] 3.05% | [5] -1.5% | [6] 4.2%

CN(CCO)c1cnn(CCO)c(=O)c1Cl
inactive: [1] -14.9% | [2] -8.25% | [3] -17.6% | [4] -6.15% | [5] 8.2% | [6] -7.45%

BrCC(Br)c1ccc(C(Br)CBr)cc1 (stereo not drawn)
inactive: [1] 7.65% | [2] -21.6% | [3] 25.1% | [4] 14.7% | [5] 1.5% | [6] 12.1%

CCOC(=O)C1=CCOc2cc(N(C)C)ccc21
inactive: [1] -9.25% | [2] 9.15% | [3] -1.25% | [4] 32.4% | [5] 8.75% | [6] -6.9%

CCCCOC(=O)c1ccc(NC(=O)Nc2ccc(SC)cc2)cc1
inactive: [1] -4.05% | [2] 1.8% | [3] 19.2% | [4] -8.75% | [5] 19.8% | [6] -13.1%

Nc1cn(Cc2ccccc2)c(=O)n(Cc2ccccc2)c1=O
inactive: [1] -1.85% | [2] -7.85% | [3] -9.5% | [4] -57.5% | [5] 8.95% | [6] -23.6%

CCCNC(=S)NN1C2CSC1CS2
inactive: [1] 3.15% | [2] 14.9% | [3] -1.35% | [4] -33.2% | [5] -23.9% | [6] -0.4%

CC(C)CCCC(C)C1CCC2C1CCC1C2CCC2(C)CCC(=O)CCC12C (stereo not drawn)
inactive: [1] 24.8% | [2] -2.85% | [3] -2.55% | [4] -17.8% | [5] 1.6% | [6] -4%

CCCCCCCCCCCC(=O)Nc1ccc(NC(C)=O)cc1
inactive: [1] 8.25% | [2] 25.1% | [3] 22.6% | [4] -14% | [5] 24.9% | [6] 23.9%

CN(C)S(=O)(=O)N1CCCc2ccccc21
inactive: [1] 3.4% | [2] 8.8% | [3] 3.55% | [4] 7.1% | [5] 31.1% | [6] 11%

CCCOC(=O)CC(CC(=O)OCCC)C(=O)OCCC
inactive: [1] -10.9% | [2] 0.55% | [3] -3.75% | [4] -13.4% | [5] 37.2% | [6] -2.5%

CC(=O)Oc1ccc(OC(C)=O)c2cc3ccccc3cc12
inactive: [1] -28.1% | [2] -29.1% | [3] -32.9% | [4] -6.6% | [5] -12.8% | [6] -19.8%

Nc1ccc(-c2c[nH]c(=O)c([N+](=O)[O-])c2)cc1
inactive: [1] 3.5% | [2] -6.05% | [3] -1.35% | [4] -28.5% | [5] 3.5% | [6] -6.4%
